The text below walks through data of PubChem BioAssay (NCI).

What all share (test): NCI-60 one-dose screen, 48 h (100 = growth as untreated, 0 = no growth, -100 = all killed)
In one assay the test system is HCT-15 colon. The note with it: 10 µM unless noted.
In the next assay the test system is HT29 colon. To be noted: 10 µM unless noted.
Another assay relates to SNB-75 CNS. To be noted: 10 µM unless noted.
For a further assay, the system named is SNB-19 CNS. To be noted: 10 µM unless noted.
In the next assay the test system is PC-3 prostate. To be noted: 10 µM unless noted.
The test system of another assay is SK-MEL-5 melanoma. The note with it: 10 µM unless noted.
The subject of the next assay is UACC-62 melanoma. The note with it: 10 µM unless noted.
The next assay concerns LOX IMVI melanoma. To be noted: 10 µM unless noted.
For the next assay, the system named is SK-MEL-28 melanoma. The note with it: 10 µM unless noted.
Another assay has as its system EKVX NSCLC. The note with it: 10 µM unless noted.
For the next assay, the system named is SN12C renal. The note with it: 10 µM unless noted.
In another assay the test system is UO-31 renal. To be noted: 10 µM unless noted.
The subject of a further assay is TK-10 renal. To be noted: 10 µM unless noted.
In another assay the test system is ACHN renal. The note with it: 10 µM unless noted.
The next assay has as its system CAKI-1 renal. The note with it: 10 µM unless noted.
The next assay deals with A498 renal. The note with it: 10 µM unless noted.
For another assay, the system named is CCRF-CEM leukemia. The note with it: 10 µM unless noted.
For the next assay, the system named is MOLT-4 leukemia. To be noted: 10 µM unless noted.
Another assay deals with U251 CNS. The note with it: 10 µM unless noted.
The test system of a further assay is SK-MEL-2 melanoma. The note with it: 10 µM.

About 83,000 compounds went through this panel and 20% of them were active in at least one assay; those are over-represented in the sample as a whole.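 Growth was measured after 48 h exposure to one concentration of compound in 96-well plates. Values under 10 count as active.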 Values without a mark were called inactive. Active and inactive are the calls of the source.

Consider `O=S1(=O)OC(c2cc(Cl)c(O)c(Br)c2)(c2cc(Cl)c(O)c(Br)c2)c2ccccc21`, for which the growth in the assay on HCT-15 colon was 105%; in the assay with HT29 colon, 102%; in the assay on SNB-75 CNS it was 83.4%; with SNB-19 CNS, 102%; in the assay on PC-3 prostate it was 84.3%; with SK-MEL-5 melanoma, 107%. For the same compound, the growth was 97.1% in the assay on UACC-62 melanoma; 96.5% in the assay with LOX IMVI melanoma; 118% in the assay with SK-MEL-28 melanoma; 110% in the assay on EKVX NSCLC; 90.6% in the assay on SN12C renal; 76.5% in the assay on UO-31 renal. Also, the growth in the assay with TK-10 renal was 93%; in the assay on ACHN renal, 103%; with CAKI-1 renal it was 107%; in the assay with A498 renal, 86.5%; in the assay with CCRF-CEM leukemia, 93.6%; with MOLT-4 leukemia, 92.4%.

Take `O=C(/C=C/c1ccc2c(c1)OCO2)c1c(O)c2ccccc2oc1=O`: the growth was 97.1% in the assay with HCT-15 colon; 96.6% with HT29 colon; 87.7% with SNB-75 CNS; 115% with SNB-19 CNS; 95.9% in the assay with PC-3 prostate; 111% in the assay with SK-MEL-5 melanoma. Also, the growth in the assay with UACC-62 melanoma is 96.7%; with LOX IMVI melanoma it was 94.6%; in the assay on SK-MEL-28 melanoma, 112%; in the assay with EKVX NSCLC it was 108%; in the assay with SN12C renal it was 106%; in the assay with UO-31 renal it was 90.1%. For the same compound, the growth with TK-10 renal is 113%; in the assay on ACHN renal, 102%; in the assay with CAKI-1 renal it was 95%; in the assay with A498 renal it was 107%; in the assay on CCRF-CEM leukemia, 103%; in the assay on MOLT-4 leukemia it was 77.6%.

In the case of `C=CC(=O)Nc1cc(Nc2nccc(-c3cn(C)c4ccccc34)n2)c(OC)cc1N(C)CCN(C)C`, the growth is -63.9% (active) in the assay with HCT-15 colon; -61.2% (active) in the assay with HT29 colon; -6.88% (active) in the assay on SNB-75 CNS; -7.94% (active) in the assay with SNB-19 CNS; -72.7% (active) with U251 CNS; -52.6% (active) in the assay on PC-3 prostate. Besides, the growth in the assay on SK-MEL-5 melanoma was -96.5% (active); in the assay on UACC-62 melanoma it was -68.8% (active); with LOX IMVI melanoma, -84.6% (active); with SK-MEL-28 melanoma, -87.2% (active); in the assay with EKVX NSCLC, -46.2% (active); in the assay with SN12C renal, -59.3% (active). The growth was -17.1% (active) with TK-10 renal; -95.4% (active) with ACHN renal; -58.3% (active) in the assay with A498 renal; -17.1% (active) in the assay on CCRF-CEM leukemia; -52.7% (active) with MOLT-4 leukemia.

In the case of `CCN(CC)CCOc1ccc(/C(=C(\C)c2ccc(Cl)cc2)c2ccc(Cl)cc2)cc1`, the growth is 21.7% with HCT-15 colon; 8.96% (active) with HT29 colon; 116% in the assay with SNB-75 CNS; 79.3% with SNB-19 CNS; 70.7% in the assay on PC-3 prostate; 38% with SK-MEL-5 melanoma. Moreover, the growth was 88.4% with UACC-62 melanoma; 35.4% in the assay with LOX IMVI melanoma; 75.6% in the assay on SK-MEL-28 melanoma; 88.6% in the assay on EKVX NSCLC; 76.5% with SN12C renal; 64.8% in the assay on UO-31 renal. In addition, the growth with TK-10 renal is 87.6%; in the assay on ACHN renal, 94.5%; with CAKI-1 renal, 83.4%; in the assay on A498 renal it was 79.6%; with CCRF-CEM leukemia, 43.1%.

Take `C[C@@H]1COC(Nc2ccc3ncnc(Nc4ccc(OCc5nccs5)c(Cl)c4)c3c2)=N1`: the growth with HCT-15 colon was 29.2%; in the assay with HT29 colon, 14.8%; in the assay with SNB-75 CNS, 27.9%; in the assay with SNB-19 CNS it was 67.8%; with PC-3 prostate, 8.43% (active); in the assay with SK-MEL-5 melanoma it was -39% (active). The growth in the assay on UACC-62 melanoma is 23.5%; in the assay with LOX IMVI melanoma, 17.8%; in the assay with SK-MEL-28 melanoma, 29.8%; in the assay on EKVX NSCLC, 32.2%; in the assay on SN12C renal, 53.8%; with TK-10 renal, 20.4%. Moreover, the growth in the assay with ACHN renal is 23.3%; with CAKI-1 renal, 36.4%; with A498 renal, 22.5%; with CCRF-CEM leukemia, 24.7%; in the assay with MOLT-4 leukemia, 18.4%.

With `Cc1cn(-c2cc(NC(=O)c3ccc(C)c(Nc4nccc(-c5cnccn5)n4)c3)cc(C(F)(F)F)c2)cn1`, the growth in the assay with HCT-15 colon was 82%; with HT29 colon, 19.7%; in the assay with SNB-75 CNS, 88.2%; in the assay with SNB-19 CNS it was 74.5%; in the assay with PC-3 prostate, 60.3%; in the assay on SK-MEL-5 melanoma it was 57.9%. Besides, the growth was 26.4% with UACC-62 melanoma; 63.3% in the assay on LOX IMVI melanoma; 31.3% with SK-MEL-28 melanoma; 107% with EKVX NSCLC; 56.5% with SN12C renal; 62.9% with UO-31 renal. Further, the growth with TK-10 renal was 102%; with ACHN renal it was 83.7%; with CAKI-1 renal, 97.6%; in the assay with A498 renal, 106%; in the assay with CCRF-CEM leukemia, 60.5%; with MOLT-4 leukemia, 52.6%.

On to `CCCCn1c(C)nc2cc(Nc3nc(N4CCCCC4)nc4nc[nH]c34)ccc21`, for which the growth in the assay on HCT-15 colon was 52.9%; in the assay on HT29 colon, 59.8%; in the assay with SNB-75 CNS it was 11.4%; with SNB-19 CNS it was 73.3%; with PC-3 prostate, 25.7%; with SK-MEL-5 melanoma, -31.7% (active). Further, the growth is 45.4% with UACC-62 melanoma; 33.7% with LOX IMVI melanoma; 76% with SK-MEL-28 melanoma; 52.5% in the assay on EKVX NSCLC; 49.6% with SN12C renal; 28.1% in the assay with UO-31 renal. Besides, the growth with TK-10 renal is 57.2%; in the assay on ACHN renal it was 36.8%; in the assay with CAKI-1 renal, 31.1%; in the assay on A498 renal, 34.3%; in the assay with CCRF-CEM leukemia, 46.6%; in the assay with MOLT-4 leukemia it was 9.09% (active).

As for `C=C1CC[C@@H]2[C@](C)(COC(C)=O)[C@H](OC(C)=O)CC[C@@]2(C)[C@@H]1C/C=C1/C(=O)OC[C@H]1OC(C)=O`, the growth in the assay with HCT-15 colon was -23% (active); with HT29 colon, -39.4% (active); in the assay on SNB-75 CNS, 44.9%; in the assay on SNB-19 CNS, 83%; in the assay with PC-3 prostate, 88.5%; with SK-MEL-5 melanoma, 56.2%. Further, the growth was 29.7% in the assay with UACC-62 melanoma; -74.4% (active) in the assay with LOX IMVI melanoma; 37.8% in the assay on SK-MEL-28 melanoma; 103% in the assay with EKVX NSCLC; 33.4% in the assay on SN12C renal; 62.8% in the assay with UO-31 renal. Moreover, the growth in the assay with TK-10 renal was 16.9%; with ACHN renal, 19.5%; in the assay on CAKI-1 renal it was 81.5%; in the assay with A498 renal, 90.6%; with CCRF-CEM leukemia, -11.4% (active); in the assay with MOLT-4 leukemia, -6.05% (active).

As to `COc1cc2c3c(c1)nc(C)n3CCC2`, the growth in the assay with HCT-15 colon was 98.2%; in the assay with HT29 colon it was 97.2%; in the assay on SNB-75 CNS it was 83.4%; in the assay with SNB-19 CNS it was 101%; with PC-3 prostate it was 90.1%; with SK-MEL-5 melanoma, 97.4%. The growth was 100% with UACC-62 melanoma; 92.7% in the assay with LOX IMVI melanoma; 106% in the assay with SK-MEL-28 melanoma; 100% with SK-MEL-2 melanoma; 95.5% with EKVX NSCLC; 99.6% with SN12C renal. For the same compound, the growth was 91.1% in the assay on UO-31 renal; 99% in the assay with TK-10 renal; 108% in the assay with ACHN renal; 93.2% with CCRF-CEM leukemia; 98.4% in the assay on MOLT-4 leukemia.
